Results as given in PubChem BioAssay (NCATS).
A number with no mark means an inactive call. Records with an inconclusive call do not appear. Calls of active or inactive are those of the source. The call rests on the fitted dose curve; in most records, active means well fitted curve in the direction sought with a large enough effect; inconclusive means small, poorly fitted or top-dose-only effect, or another doubt; inactive means no such curve, though single readings can be large; an effect the other way counts as inactive or inconclusive.

System: not listed separately
Assay: MultiTox-Fluor Cytotoxicity Assay - LYMP1-002 - Live Cells (AID 955);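 further: cells exposed to compound for 16 hours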; further: potency means the concentration at half of the fitted maximal effect; on viability change, negative = cytotoxic: on the % scale 0 is the no-effect control and ±100 the full control effect
Details: LYMP1-002 lymphoblastoid live-cell protease fluorescence viability; series mostly up to 46.1 µM; viability change, negative = cytotoxic: at the top concentration
In short: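 Cytotoxicity in the human lymphoblastoid line LYMP1-002 is measured as loss of live-cell protease activity after 16 h treatment in complete culture medium. AC50 is derived from Hill-equation fits of qHTS concentration-response data.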

SMILES | Potency | viability change, negative = cytotoxic
C[C@H]1CC[C@@H]2[C@@H](C)[C@H]3[C@H](C[C@H]4[C@@H]5CC=C6CC(O[C@@H]7O[C@H](CO)[C@H](O)[C@H](O[C@@H]8O[C@H](CO)[C@@H](O)[C@H](O)[C@H]8O)[C@H]7O[C@H]7O[C@@H](C)[C@H](O)[C@@H](O)[C@H]7O)CC[C@]6(C)[C@H]5CC[C@]34C)N2C1 (stereo partly drawn) | 12.6 µM (active) | 
O=CC=O |  | -3.04%
O=C1CCO1 |  | -7.09%
O=C1C=CC(=O)C=C1 |  | 9.73%
[O]=[Cd] |  | -6.96%

Target: Alpha-galactosidase (Coffea arabica) (UniProt Q42656)
Sequence (Q42656 whole entry, looked up): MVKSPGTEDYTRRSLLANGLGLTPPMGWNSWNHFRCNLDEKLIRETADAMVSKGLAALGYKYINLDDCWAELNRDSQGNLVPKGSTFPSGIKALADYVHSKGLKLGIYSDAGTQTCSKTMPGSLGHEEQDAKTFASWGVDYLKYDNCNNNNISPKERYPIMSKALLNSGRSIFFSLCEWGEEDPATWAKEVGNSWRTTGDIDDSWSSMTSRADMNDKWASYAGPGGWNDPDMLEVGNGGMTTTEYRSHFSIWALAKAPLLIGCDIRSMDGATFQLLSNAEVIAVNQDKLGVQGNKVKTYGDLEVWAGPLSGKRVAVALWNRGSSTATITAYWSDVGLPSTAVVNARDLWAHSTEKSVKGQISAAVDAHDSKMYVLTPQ
Assay: Counterscreen for Glucocerebrosidase Inhibitors: qHTS Assay for Coffee Bean alpha-Galactosidase at pH 4.5 (AID 957);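 further: plate controls were enzyme alone for no effect and no enzyme for full effect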
Details: purified coffee bean alpha-galactosidase, fluorogenic substrate; series mostly up to 76.9 µM; activity change, negative = inhibition: at the top concentration
In short: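 AC50 values derive from Hill-equation modeling of concentration-response data, normalized to no-enzyme and full-activity controls. The pH 4.5 citrate assay used 2 nM coffee bean enzyme and 80 uM fluorogenic substrate for 20 min.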

SMILES | activity change, negative = inhibition | outcome
NCCCP(=O)(O)O | -0.44% | 
C[N+]1(C)CCC(OC(=O)C(c2ccccc2)c2ccccc2)CC1 | 0.611% | 
CNC(=O)OCC[N+](C)(C)C | -2.5% | 
Cc1sc2ccccc2c1CC1=NCCN1 | 0.185% | 
CCCn1c(=O)c2[nH]c(C3CCCC3)nc2n(CCCOC(=O)c2ccc(S(=O)(=O)F)cc2)c1=O | -0.0205% | 
CN1CCc2cc(O)cc3c2[C@H]1Cc1ccc(O)c(O)c1-3 | -1.09% | 
Clc1cc(I)cc(Cl)c1NC1=NCCN1 | 0.0261% | 
CCN(CCCl)Cc1ccccc1Br | 0.175% | 
CC(C)(C)c1cc(C=C(C#N)C#N)cc(C(C)(C)C)c1O | -5.08% | 
NNC(=O)c1ccc(O)cc1 | 1.63% | 
CC(C)NP(=O)(NC(C)C)OP(=O)(NC(C)C)NC(C)C | 0.197% | 
O=P(O)(O)C(Cl)(Cl)P(=O)(O)O | -0.277% | 
Clc1ccc(N2C[C@H]3CC[C@@H](C2)N3)nn1 | 0.0522% | 
CCCN(CCC)C1Cc2cc(OC)c(OC)cc2C1 | 1.22% | 
O=[N+]([O-])c1cc(O)c(O)c([N+](=O)[O-])c1 | -4.66% | 
C[N+](C)(C)CC#CCOC(=O)Nc1cccc(Cl)c1 | 2.51% | 
CN1CCC(c2c[nH]c3ccc(O)cc23)CC1 | 3.51% | 
CCCN(CCC)[C@@H]1CCc2cccc(O)c2C1 |  | inactive

Target: Pyruvate kinase PKM (Homo sapiens) (UniProt P14618)
Sequence (P14618 whole entry, looked up): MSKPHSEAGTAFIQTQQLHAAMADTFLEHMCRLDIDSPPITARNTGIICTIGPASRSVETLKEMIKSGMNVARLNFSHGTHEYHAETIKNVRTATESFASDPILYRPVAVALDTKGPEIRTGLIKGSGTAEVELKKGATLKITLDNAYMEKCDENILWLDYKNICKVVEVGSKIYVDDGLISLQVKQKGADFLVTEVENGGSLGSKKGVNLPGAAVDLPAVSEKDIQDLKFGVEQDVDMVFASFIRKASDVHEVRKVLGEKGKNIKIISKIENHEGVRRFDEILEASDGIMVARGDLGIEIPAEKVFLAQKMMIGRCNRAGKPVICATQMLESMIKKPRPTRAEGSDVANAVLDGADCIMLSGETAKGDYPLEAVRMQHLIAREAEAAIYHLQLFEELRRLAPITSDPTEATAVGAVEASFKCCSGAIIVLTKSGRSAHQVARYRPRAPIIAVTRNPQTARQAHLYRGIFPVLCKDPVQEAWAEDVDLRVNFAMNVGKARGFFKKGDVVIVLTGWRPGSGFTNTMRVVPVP
Assay: qHTS Assay for Inhibitors of Human Muscle Pyruvate Kinase (AID 958)
Details: purified human PKM enzyme activity; series mostly up to 57.5 µM; activity change, negative = inhibition: at the top concentration
In short: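 Screening used highly purified human pyruvate kinase M2 under submaximal activity, with PEP at its Km and ADP below Km. After an hour at room temperature, ATP was read by luciferase luminescence.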

SMILES | activity change, negative = inhibition | Potency
CN1CCc2cc(O)cc3c2[C@H]1Cc1ccc(O)c(O)c1-3 | 36.4% | 
CN(N=O)c1cc(O)ccc1O | 22.7% | 
CN(N=O)c1ccc(O)c(O)c1 | 47.3% | 
O=c1c2ccccc2[se]n1-c1ccccc1 |  | 10 µM (active)
O=C(O)c1cc[c]([Hg][Cl])cc1 |  | 2.51 µM (active)

Target: Pyruvate kinase (Leishmania mexicana) (UniProt Q27686)
Sequence (Q27686 2-499 E452W): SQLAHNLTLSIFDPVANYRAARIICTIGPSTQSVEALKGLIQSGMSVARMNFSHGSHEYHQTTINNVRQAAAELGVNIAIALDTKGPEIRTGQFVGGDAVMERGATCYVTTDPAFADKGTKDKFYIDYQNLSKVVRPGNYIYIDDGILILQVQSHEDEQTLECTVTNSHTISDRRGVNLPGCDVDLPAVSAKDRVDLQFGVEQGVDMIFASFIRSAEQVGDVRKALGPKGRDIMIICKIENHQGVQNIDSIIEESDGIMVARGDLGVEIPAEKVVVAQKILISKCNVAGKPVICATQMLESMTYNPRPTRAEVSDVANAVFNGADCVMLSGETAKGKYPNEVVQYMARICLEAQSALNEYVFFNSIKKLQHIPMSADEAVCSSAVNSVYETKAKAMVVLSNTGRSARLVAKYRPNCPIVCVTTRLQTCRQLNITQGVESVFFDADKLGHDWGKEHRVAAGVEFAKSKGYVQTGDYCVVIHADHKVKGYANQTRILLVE
Assay: qHTS Validation Assay for Activators of Leishmania Mexicana Pyruvate Kinase (AID 959)
Details: purified L. mexicana pyruvate kinase, enzyme activity; series mostly up to 57.5 µM; activity change, positive = activation: at the top concentration
In short: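 Compounds are tested as eight-point concentration series. Reactions contain 0.2 nM LmPYK E451W, 0.5 mM PEP, 0.1 mM ADP, 7 mM MgCl2 and 50 mM KCl at pH 7.2, run 1 h at room temperature, then read by PKLight luminescence.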

SMILES | Potency | activity change, positive = activation
CN(N=O)c1cc(O)ccc1O | 3.16 µM (active) | 
O=c1c2ccccc2[se]n1-c1ccccc1 |  | -100%
O=C(O)c1cc[c]([Hg][Cl])cc1 |  | -76.5%

System: not listed separately
Assay: MultiTox-Fluor Cytotoxicity Assay - LYMP1-003 - Live Cells (AID 962);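 further: cells exposed to compound for 16 hours at 37 °C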; further: potency means the concentration at half of the fitted maximal effect;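 on activity change, negative = fewer live cells: 0% = DMSO only and full loss = 92 µM tetraoctylammonium bromide; cytotoxic hits lower the live-cell protease signal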
Details: LYMP1-003 lymphoblastoid cells, MultiTox-Fluor live-cell protease fluorescence; series mostly up to 92.2 µM; activity change, negative = fewer live cells: at the top concentration
In short: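 Cells plated at 2500 per well and incubated 5 hr; compounds added and incubated 16 hr at 37 C; MultiTox-Fluor reagent added for 60 min at room temperature; fluorescence of liberated AFC measured at 405/510 nm.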

SMILES | Potency | activity change, negative = fewer live cells
C[C@H]1CC[C@@H]2[C@@H](C)[C@H]3[C@H](C[C@H]4[C@@H]5CC=C6CC(O[C@@H]7O[C@H](CO)[C@H](O)[C@H](O[C@@H]8O[C@H](CO)[C@@H](O)[C@H](O)[C@H]8O)[C@H]7O[C@H]7O[C@@H](C)[C@H](O)[C@@H](O)[C@H]7O)CC[C@]6(C)[C@H]5CC[C@]34C)N2C1 (stereo partly drawn) | 25.1 µM (active) | 
O=CC=O |  | -10%
O=C1CCO1 |  | -3.55%
O=C1C=CC(=O)C=C1 |  | -6.1%
[O]=[Cd] |  | -8.66%

System: not listed separately
Assay: Cell Viability - LYMP1-003 - Assay at 24 hr (AID 963); further: potency means the concentration at half of the fitted maximal effect;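 on viability change, negative = cytotoxic: plate controls were DMSO only for no effect and tetraoctylammonium bromide positive control for full effect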
Details: LYMP1-003 lymphoblastoid cell viability; series mostly up to 92.2 µM; viability change, negative = cytotoxic: at the top concentration
In short: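 Acute toxicity in LYMP1-003 lymphoblastoid cells: 24 hr compound treatment at 37 C, ATP measured with CellTiter-Glo after 30 min at room temperature. AC50 derived by fitting the Hill equation to qHTS titrations.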

SMILES | Potency | viability change, negative = cytotoxic
C[C@H]1CC[C@@H]2[C@@H](C)[C@H]3[C@H](C[C@H]4[C@@H]5CC=C6CC(O[C@@H]7O[C@H](CO)[C@H](O)[C@H](O[C@@H]8O[C@H](CO)[C@@H](O)[C@H](O)[C@H]8O)[C@H]7O[C@H]7O[C@@H](C)[C@H](O)[C@@H](O)[C@H]7O)CC[C@]6(C)[C@H]5CC[C@]34C)N2C1 (stereo partly drawn) | 20 µM (active) | 
O=CC=O |  | -2.04%
O=C1CCO1 |  | -7.48%
O=C1C=CC(=O)C=C1 |  | 1.23%
[O]=[Cd] |  | -4.13%

System: not listed separately
Assay: Cell Viability - LYMP1-003 - Assay at 40 hr (AID 964); further: nearly all actives have a fitted effect of over 60% in size; further: potency means the concentration at half of the fitted maximal effect; on activity change, negative = cytotoxic: on the % scale 0 is the no-effect control and ±100 the full control effect
Details: LYMP1-003 lymphoblastoid viability; series mostly up to 92.2 µM; activity change, negative = cytotoxic: at the top concentration
In short: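 This qHTS cytotoxicity screen treats human lymphoblastoid cells (LYMP1-003) with compounds for 40 hr and quantifies cellular ATP via luciferase luminescence.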

SMILES | Potency | activity change, negative = cytotoxic
C[C@H]1CC[C@@H]2[C@@H](C)[C@H]3[C@H](C[C@H]4[C@@H]5CC=C6CC(O[C@@H]7O[C@H](CO)[C@H](O)[C@H](O[C@@H]8O[C@H](CO)[C@@H](O)[C@H](O)[C@H]8O)[C@H]7O[C@H]7O[C@@H](C)[C@H](O)[C@@H](O)[C@H]7O)CC[C@]6(C)[C@H]5CC[C@]34C)N2C1 (stereo partly drawn) | 39.8 µM (active) | 
O=CC=O |  | -13.7%
O=C1CCO1 |  | -22.9%
O=C1C=CC(=O)C=C1 |  | -17.8%
[O]=[Cd] |  | -2.55%

System: not listed separately
Assay: Cell Viability - LYMP2-003 (AID 965);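 further: cells exposed to compounds for 24 h before reading; 0% = DMSO only and full effect = 92 µM tetraoctylammonium bromide; nearly all actives have a fitted effect of over 50% in size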
Details: LYMP2-003 lymphoblastoid cell viability; series mostly up to 92.2 µM; activity change, negative = cytotoxicity: at the top concentration
In short: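 Seed 2500 lymphoblastoid cells/well; incubate 5 hr, 37 C; add compounds; incubate 24 hr, 37 C; add CellTiter-Glo, 30 min RT; read luminescence. AC50 from Hill fit.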

SMILES | activity change, negative = cytotoxicity
O=CC=O | -8.35%
O=C1CCO1 | 18.4%
O=C1C=CC(=O)C=C1 | 4.02%
[O]=[Cd] | 5.11%

System: not listed separately
Assay: Cell Viability - LYMP2-004 (AID 966); further: nearly all actives have a fitted effect of over 65% in size; further: potency means the concentration at half of the fitted maximal effect;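 on activity change, negative = cytotoxicity: plate controls were DMSO only for no effect and tetraoctylammonium bromide control for full effect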
Details: LYMP2-004 lymphoblastoid cell viability, qHTS; series mostly up to 92.2 µM; activity change, negative = cytotoxicity: at the top concentration
In short: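 Acute toxicity is scored as a concentration-dependent drop in intracellular ATP, quantified by luciferase luminescence, in human lymphoblastoid cells exposed to compound for 24 hr. AC50 derives from Hill-equation modelling.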

SMILES | Potency | activity change, negative = cytotoxicity
C[C@H]1CC[C@@H]2[C@@H](C)[C@H]3[C@H](C[C@H]4[C@@H]5CC=C6CC(O[C@@H]7O[C@H](CO)[C@H](O)[C@H](O[C@@H]8O[C@H](CO)[C@@H](O)[C@H](O)[C@H]8O)[C@H]7O[C@H]7O[C@@H](C)[C@H](O)[C@@H](O)[C@H]7O)CC[C@]6(C)[C@H]5CC[C@]34C)N2C1 (stereo partly drawn) | 50.1 µM (active) | 
O=CC=O |  | 1.26%
O=C1CCO1 |  | 20.2%
[O]=[Cd] |  | 5.69%

System: not listed separately
Assay: Cell Viability - LYMP2-005 (AID 967);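 further: cells exposed to compound for 24 h at 37 °C; plate controls were DMSO only for no effect and 92 µM tetraoctylammonium bromide control for full effect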
Details: LYMP2-005 lymphoblastoid cell viability; series mostly up to 92.2 µM; activity change, negative = viability loss: at the top concentration
In short: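 Acute cytotoxicity is scored as a concentration-dependent drop in intracellular ATP in human lymphoblastoid LYMP2-005 cells after 24 h compound treatment. ATP is quantified by luciferase luminescence, and AC50 is derived by Hill-equation modelling.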

SMILES | activity change, negative = viability loss
O=CC=O | -12.4%
O=C1CCO1 | 11.1%
O=C1C=CC(=O)C=C1 | 8.67%
[O]=[Cd] | 16.2%
